Measurements published in the supplement of paper PMC10849652.
Of roughly 7,900 targets only a part is listed; those with a hit were picked by preference. About 0.6% of all pairs of compound and target were hits. Unmarked numbers belong to inactive results.

Columns and labels:
Experiment in all cases: log2 fold change, soluble protein after heating vs DMSO (PISA); higher = thermal stabilisation; K562 cells, 10 uM, 30 min; active = over 0.2 and 3.5 SD of the protein, either way, in both replicates (recomputed)
IRAK-1-4 Inhibitor I = compound: C1COCCN1CCN2C3=CC=CC=C3N=C2NC(=O)C4=CC(=CC=C4)[N+](=O)[O-] [IRAK-1-4 Inhibitor I]
In short: (§1)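 Soluble protein was quantified by TMTpro 16plex LC-MS/MS after channel sums were equalised. It was obtained as the supernatant after 21,000xg for 90 min from pooled aliquots of K562 cells (2×10^6 cells/mL, 10 μM compound, 30 min) heated for 3 min across 48°C-58°C and extracted in PBS with 0.5% NP-40 at 4°C. Thermal stability values are relative to control samples and come from duplicates. They are given as log2 fold changes.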

ibrutinib = compound: C=CC(=O)N1CCC[C@@H](n2nc(-c3ccc(Oc4ccccc4)cc3)c3c(N)ncnc32)C1 [ibrutinib]
In short: as §1

[1] = compound: CC(=O)c1cnc2ccc(-c3cc(Cl)c(O)c(Cl)c3)nc2c1N[C@H]1CC[C@H](CN(C)C)CC1
In short: as §1

ralimetinib = compound: CC(C)(C)Cn1c(N)nc2ccc(-c3[nH]c(C(C)(C)C)nc3-c3ccc(F)cc3)nc21 [ralimetinib]
In short: as §1

[2] = compound: CC(C)(O)CC(=O)NCCn1ccc2ncnc(Nc3ccc(Oc4cccc(C(F)(F)F)c4)c(Cl)c3)c21
In short: as §1

[3] = compound: CC(C)C1=C2N=C(C=C(N2N=C1)NCC3=CC=CC=C3)NCCCCCCN
In short: as §1

[4] = compound: CC(C)C[C@@H](C=O)NC(=O)[C@H](CC(C)C)NC(=O)[C@H](CC(C)C)NC(=O)OCc1ccccc1
In short: as §1

pinometostat = compound: CC(C)N(C[C@H]1O[C@@H](n2cnc3c(N)ncnc32)[C@H](O)[C@@H]1O)[C@H]1C[C@@H](CCc2nc3cc(C(C)(C)C)ccc3[nH]2)C1 [pinometostat]
In short: as §1

[5] = compound: CC1=C(C(CC(=O)N1)C2=CC=C(C=C2)C(F)(F)F)C(=O)NC3=C(C=C4C(=C3)C=NN4)F
In short: as §1

[6] = compound: CC1=C(C2=C(C=C1)C(=O)C3=CC=CC=C3N2CCCN)C
In short: as §1

[7] = compound: CC1=C(C=C(C=C1)NC(=O)C2=CC(=CC=C2)C(C)(C)C#N)NC3=CC4=C(C=C3)N=CN(C4=O)C
In short: as §1

[8] = compound: CC1=C(C=C(C=C1)NC(=O)C2=CC(=CC=C2)N(C)C)NC(=O)C3=CC=C(C=C3)O
In short: as §1

[9] = compound: CC1=CC=C(C=C1)SC2=C3C=C(SC3=CN=C2)C(=O)N
In short: as §1

[10] = compound: CC1=NC(=CC=C1)C2=C(N=C(N2)C(C)(C)C)C3=CC4=NC=CN=C4C=C3
In short: as §1

Nexturastat A = compound: CCCCN(Cc1ccc(C(=O)NO)cc1)C(=O)Nc1ccccc1 [Nexturastat A]
In short: as §1

vemurafenib = compound: CCCS(=O)(=O)Nc1ccc(F)c(C(=O)c2c[nH]c3ncc(-c4ccc(Cl)cc4)cc23)c1F [vemurafenib]
In short: as §1

[11] = compound: CCCS(=O)(=O)Nc1ccc(F)c(C(=O)c2c[nH]c3ncc(Cl)cc23)c1F
In short: as §1

[12] = compound: CCCc1cc(C)[nH]c(=O)c1CNC(=O)c1cc(-c2ccnc(N3CCN(C)CC3)c2)cc2c1cnn2C(C)C
In short: as §1

givinostat = compound: CCN(CC)Cc1ccc2cc(COC(=O)Nc3ccc(C(=O)NO)cc3)ccc2c1 [givinostat]
In short: as §1

barasertib = compound: CCN(CCCOc1ccc2c(Nc3cc(CC(=O)Nc4cccc(F)c4)[nH]n3)ncnc2c1)CCOP(=O)(O)O [barasertib]
In short: as §1

Chain of UniProt Q12986 (Q12986 whole entry, looked up): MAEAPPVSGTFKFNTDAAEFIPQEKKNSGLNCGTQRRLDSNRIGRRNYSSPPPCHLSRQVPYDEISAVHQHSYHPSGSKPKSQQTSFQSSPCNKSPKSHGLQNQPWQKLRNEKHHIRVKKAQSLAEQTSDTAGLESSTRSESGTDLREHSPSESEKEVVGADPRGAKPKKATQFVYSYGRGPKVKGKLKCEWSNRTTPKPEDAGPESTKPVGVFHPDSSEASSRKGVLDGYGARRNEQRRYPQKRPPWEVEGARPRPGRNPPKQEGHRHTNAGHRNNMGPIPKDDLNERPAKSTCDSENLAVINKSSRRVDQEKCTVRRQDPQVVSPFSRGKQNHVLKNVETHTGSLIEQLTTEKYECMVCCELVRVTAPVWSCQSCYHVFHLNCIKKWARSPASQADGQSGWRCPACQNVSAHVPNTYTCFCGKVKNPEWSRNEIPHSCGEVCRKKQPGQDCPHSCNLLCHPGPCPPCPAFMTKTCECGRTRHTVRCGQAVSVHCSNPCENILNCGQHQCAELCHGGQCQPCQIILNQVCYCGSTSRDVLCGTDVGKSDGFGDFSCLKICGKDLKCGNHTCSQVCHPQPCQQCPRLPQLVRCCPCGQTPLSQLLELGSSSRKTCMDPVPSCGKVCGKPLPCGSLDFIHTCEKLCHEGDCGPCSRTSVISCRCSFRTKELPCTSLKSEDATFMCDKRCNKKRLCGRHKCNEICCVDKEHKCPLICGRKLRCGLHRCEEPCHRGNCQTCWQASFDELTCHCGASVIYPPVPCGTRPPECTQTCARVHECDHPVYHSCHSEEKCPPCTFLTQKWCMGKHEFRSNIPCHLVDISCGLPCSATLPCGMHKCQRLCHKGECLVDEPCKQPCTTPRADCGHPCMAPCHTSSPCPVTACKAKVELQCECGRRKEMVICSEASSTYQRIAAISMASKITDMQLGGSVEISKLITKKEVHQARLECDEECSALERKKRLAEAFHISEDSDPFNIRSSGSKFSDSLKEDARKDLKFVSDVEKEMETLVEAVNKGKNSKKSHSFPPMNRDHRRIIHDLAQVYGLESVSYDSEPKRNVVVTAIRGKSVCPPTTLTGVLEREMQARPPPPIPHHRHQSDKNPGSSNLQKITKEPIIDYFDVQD
Chain of UniProt P57740 (P57740 whole entry, looked up): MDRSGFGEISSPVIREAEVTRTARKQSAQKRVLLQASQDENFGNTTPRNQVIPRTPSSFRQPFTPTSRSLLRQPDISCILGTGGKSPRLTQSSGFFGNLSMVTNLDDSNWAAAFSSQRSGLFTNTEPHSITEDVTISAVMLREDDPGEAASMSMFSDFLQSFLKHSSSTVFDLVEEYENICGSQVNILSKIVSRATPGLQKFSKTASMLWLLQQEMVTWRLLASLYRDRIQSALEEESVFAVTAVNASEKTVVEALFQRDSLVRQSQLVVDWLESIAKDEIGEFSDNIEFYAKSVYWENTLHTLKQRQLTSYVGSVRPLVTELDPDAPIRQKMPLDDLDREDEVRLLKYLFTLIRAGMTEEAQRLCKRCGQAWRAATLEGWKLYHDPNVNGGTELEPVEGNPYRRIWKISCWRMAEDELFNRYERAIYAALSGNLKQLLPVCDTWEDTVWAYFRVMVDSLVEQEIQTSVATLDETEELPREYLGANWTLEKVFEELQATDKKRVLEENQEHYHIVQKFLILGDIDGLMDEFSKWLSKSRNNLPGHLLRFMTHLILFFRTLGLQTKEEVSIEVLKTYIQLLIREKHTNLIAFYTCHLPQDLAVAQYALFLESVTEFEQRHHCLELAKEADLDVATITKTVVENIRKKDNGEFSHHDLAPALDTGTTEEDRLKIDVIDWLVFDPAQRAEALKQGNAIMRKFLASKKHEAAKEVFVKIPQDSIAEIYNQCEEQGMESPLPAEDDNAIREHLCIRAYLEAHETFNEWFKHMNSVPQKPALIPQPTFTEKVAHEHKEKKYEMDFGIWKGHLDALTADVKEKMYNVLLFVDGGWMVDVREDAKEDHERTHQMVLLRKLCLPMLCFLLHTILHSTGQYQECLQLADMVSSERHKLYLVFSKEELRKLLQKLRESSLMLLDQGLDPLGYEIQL
Chain of UniProt P49321 (P49321 whole entry, looked up): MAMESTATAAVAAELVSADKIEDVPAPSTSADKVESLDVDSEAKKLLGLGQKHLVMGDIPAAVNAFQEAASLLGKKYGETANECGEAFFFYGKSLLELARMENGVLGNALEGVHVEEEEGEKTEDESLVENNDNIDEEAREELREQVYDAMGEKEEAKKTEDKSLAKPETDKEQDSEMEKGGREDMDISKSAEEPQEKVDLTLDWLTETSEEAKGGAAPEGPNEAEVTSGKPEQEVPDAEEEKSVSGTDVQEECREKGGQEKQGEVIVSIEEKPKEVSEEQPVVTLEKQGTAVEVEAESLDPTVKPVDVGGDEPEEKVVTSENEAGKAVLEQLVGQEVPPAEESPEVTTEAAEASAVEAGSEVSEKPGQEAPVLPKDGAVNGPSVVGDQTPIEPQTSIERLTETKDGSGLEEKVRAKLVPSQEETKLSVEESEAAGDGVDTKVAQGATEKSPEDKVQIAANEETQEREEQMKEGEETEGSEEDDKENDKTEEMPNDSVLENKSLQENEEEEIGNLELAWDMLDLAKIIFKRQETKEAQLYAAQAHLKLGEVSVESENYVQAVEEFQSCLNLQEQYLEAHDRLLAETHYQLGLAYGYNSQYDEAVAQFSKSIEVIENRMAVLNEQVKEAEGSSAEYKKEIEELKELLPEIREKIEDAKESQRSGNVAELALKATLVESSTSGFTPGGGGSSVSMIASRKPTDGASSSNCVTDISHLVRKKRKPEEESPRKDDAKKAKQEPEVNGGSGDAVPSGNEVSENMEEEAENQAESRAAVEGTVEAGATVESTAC
Chain of UniProt Q8NCF5 (Q8NCF5 whole entry, looked up): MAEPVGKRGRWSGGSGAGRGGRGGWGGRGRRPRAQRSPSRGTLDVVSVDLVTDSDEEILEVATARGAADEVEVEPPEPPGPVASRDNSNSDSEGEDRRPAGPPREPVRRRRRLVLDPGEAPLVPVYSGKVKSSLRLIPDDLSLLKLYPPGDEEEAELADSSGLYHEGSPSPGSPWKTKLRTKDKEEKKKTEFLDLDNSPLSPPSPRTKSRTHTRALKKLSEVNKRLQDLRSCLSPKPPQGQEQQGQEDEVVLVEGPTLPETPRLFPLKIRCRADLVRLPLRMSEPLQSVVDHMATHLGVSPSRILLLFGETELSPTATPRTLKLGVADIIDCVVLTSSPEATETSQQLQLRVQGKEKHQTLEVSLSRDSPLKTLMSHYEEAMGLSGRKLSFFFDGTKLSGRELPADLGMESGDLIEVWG
Chain of UniProt Q9UI09 (Q9UI09 whole entry, looked up): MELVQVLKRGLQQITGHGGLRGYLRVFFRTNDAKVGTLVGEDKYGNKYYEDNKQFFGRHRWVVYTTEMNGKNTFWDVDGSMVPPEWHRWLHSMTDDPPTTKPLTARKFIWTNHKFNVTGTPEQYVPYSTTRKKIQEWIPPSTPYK
Chain of UniProt Q8N6M0 (Q8N6M0 whole entry, looked up): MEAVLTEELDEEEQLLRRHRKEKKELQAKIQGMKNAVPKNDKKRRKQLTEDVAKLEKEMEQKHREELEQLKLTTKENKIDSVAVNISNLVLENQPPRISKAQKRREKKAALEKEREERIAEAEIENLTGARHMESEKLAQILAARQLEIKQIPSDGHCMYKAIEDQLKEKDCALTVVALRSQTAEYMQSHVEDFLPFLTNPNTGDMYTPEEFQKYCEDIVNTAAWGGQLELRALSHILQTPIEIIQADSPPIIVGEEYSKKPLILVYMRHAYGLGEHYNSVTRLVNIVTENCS
Chain of UniProt O14950 (O14950 whole entry, looked up): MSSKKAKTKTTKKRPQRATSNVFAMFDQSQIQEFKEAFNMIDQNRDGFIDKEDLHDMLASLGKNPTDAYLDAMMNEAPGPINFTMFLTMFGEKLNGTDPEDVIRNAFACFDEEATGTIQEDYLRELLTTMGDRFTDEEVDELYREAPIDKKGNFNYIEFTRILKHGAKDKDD
Chain of UniProt Q13153 (Q13153 whole entry, looked up): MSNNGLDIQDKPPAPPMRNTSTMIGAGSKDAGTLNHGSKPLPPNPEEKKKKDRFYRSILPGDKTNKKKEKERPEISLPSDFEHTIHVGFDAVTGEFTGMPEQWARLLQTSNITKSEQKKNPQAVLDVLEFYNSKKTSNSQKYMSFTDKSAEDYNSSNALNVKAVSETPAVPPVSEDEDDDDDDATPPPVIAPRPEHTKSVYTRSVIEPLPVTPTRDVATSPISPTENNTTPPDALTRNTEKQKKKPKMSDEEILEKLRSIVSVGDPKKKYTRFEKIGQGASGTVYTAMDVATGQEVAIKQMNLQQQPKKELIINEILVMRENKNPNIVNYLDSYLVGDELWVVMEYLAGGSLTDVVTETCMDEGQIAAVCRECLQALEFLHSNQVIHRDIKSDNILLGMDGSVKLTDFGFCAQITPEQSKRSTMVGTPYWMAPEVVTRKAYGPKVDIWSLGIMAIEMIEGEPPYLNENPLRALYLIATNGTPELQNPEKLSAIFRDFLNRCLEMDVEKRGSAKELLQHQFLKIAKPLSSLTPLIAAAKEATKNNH
Chain of UniProt Q9H3P2 (Q9H3P2 whole entry, looked up): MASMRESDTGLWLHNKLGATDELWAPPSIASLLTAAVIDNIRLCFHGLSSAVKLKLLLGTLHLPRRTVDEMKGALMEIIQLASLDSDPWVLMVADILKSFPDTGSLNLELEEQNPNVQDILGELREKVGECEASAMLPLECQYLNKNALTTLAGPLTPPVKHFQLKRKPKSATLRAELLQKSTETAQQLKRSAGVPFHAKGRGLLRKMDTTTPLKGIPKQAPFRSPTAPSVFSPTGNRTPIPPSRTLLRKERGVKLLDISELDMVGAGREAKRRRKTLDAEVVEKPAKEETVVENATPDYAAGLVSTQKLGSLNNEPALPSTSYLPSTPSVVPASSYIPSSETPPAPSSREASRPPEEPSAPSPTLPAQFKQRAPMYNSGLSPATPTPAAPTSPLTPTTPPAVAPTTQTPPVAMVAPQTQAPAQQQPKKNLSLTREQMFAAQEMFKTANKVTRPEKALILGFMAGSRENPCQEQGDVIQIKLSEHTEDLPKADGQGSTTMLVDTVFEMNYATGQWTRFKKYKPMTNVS

| Target | log2 fold change (IRAK-1-4 Inhibitor I) | log2 fold change (ibrutinib) | log2 fold change [1] | log2 fold change (ralimetinib) | log2 fold change [2] | log2 fold change [3] | log2 fold change [4] | log2 fold change (pinometostat) | log2 fold change [5] | log2 fold change [6] | log2 fold change [7] | log2 fold change [8] | log2 fold change [9] | log2 fold change [10] | log2 fold change (Nexturastat A) | log2 fold change (vemurafenib) | log2 fold change [11] | log2 fold change [12] | log2 fold change (givinostat) | log2 fold change (barasertib) |
| --- | --- | --- | --- | --- | --- | --- | --- | --- | --- | --- | --- | --- | --- | --- | --- | --- | --- | --- | --- | --- |
| NASP (UniProt P49321) | 0.01 | -0.044 | 0.033 | 0.019 | -0.004 | -0.05 | -0.009 | -0.048 | -0.021 | -0.09 | 0.012 | -0.033 | 0 | 0.009 | -0.058 | 0.037 | 0.038 | -0.006 | 0.001 | 0.027 |
| NFATC2IP (UniProt Q8NCF5) | -0.014 | -0.036 | -0.051 | -0.003 | -0.224 | -0.161 | -0.006 | -0.032 | 0.069 | -0.022 | -0.029 | -0.026 | 0.028 | 0.013 | 0.007 | -0.01 | 0.014 | 0.015 | 0.088 | 0.124 |
| MRPL34 (UniProt Q9BQ48) | -0.046 | 0.107 | 0.092 | 0.164 | 0.042 | -0.137 | 0.102 | 0.196 | 0.086 | -0.51 (active) | -0.022 | -0.01 | 0.019 | -0.052 | 0.259 | -0.062 | 0.051 | 0.066 | -0.021 | 0.022 |
| OTUD6B (UniProt Q8N6M0) | -0.046 | -0.017 | -0.02 | 0.036 | -0.049 | -0.269 (active) | 0.029 | 0.053 | 0.078 | -0.015 | 0.045 | -0.002 | 0.124 | 0.007 | 0.044 | 0.035 | 0.14 | 0.084 | -0.02 | 0.096 |
| NELFA (UniProt Q9H3P2) | -0.065 | 0 | -0.357 | 0.02 | -0.286 | -0.054 | -0.043 | -0.02 | -0.11 | 0.252 | -0.02 | -0.124 | 0.011 | 0.092 | -0.104 | 0.06 | 0.097 | 0.024 | 0.079 | 0.212 |
| MXRA7 (UniProt P84157) | 0.098 | 0.048 | -0.064 | -0.012 | 0.116 | 0.075 | -0.083 | -0.049 | -0.011 | -0.045 | -0.181 | -0.015 | 0.038 | 0.011 | -0.002 | 0.041 | -0.032 | -0.078 | 0.011 | 0.048 |
| MRPS16 (UniProt Q9Y3D3) | -0.082 | 0.02 | -0.047 | -0.008 | -0.034 | -0.19 | 0.015 | 0.021 | 0 | -0.126 | 0.055 | -0.052 | 0.006 | 0.132 | 0.124 | -0.014 | 0.062 | 0.032 | 0.031 | -0.084 |
| NMNAT1 (UniProt Q9HAN9) | -0.007 | 0.073 | 0.05 | 0.18 | 0.13 | 0.093 | 0.168 | 0.429 | 0.051 | -0.674 (active) | -0.079 | 0.006 | -0.09 | -0.196 | 0.132 | -0.162 | -0.139 | 0.178 | 0.042 | -0.064 |
| NDUFB10 (UniProt O96000) | 0.015 | 0.009 | -0.001 | -0.057 | -0.018 | -0.11 | 0.023 | -0.018 | 0 | 0.009 | -0.093 | -0.008 | 0.001 | 0.05 | -0.002 | -0.019 | 0 | -0.126 | -0.023 | 0.02 |
| PAK1 isoform 2 (UniProt Q13153) | 0.018 | 0.048 | 0.158 | -0.066 | -0.025 | 0 | -0.046 | -0.038 | 0.192 | 0.051 | 0.035 | -0.072 | 0.114 | 0.003 | -0.01 | 0.019 | -0.036 | -0.075 | -0.054 | -0.001 |
| NUP107 (UniProt P57740) | -0.054 | -0.152 | -0.035 | 0.035 | 0.023 | -0.005 | 0.089 | 0.165 | 0.062 | -0.052 | -0.035 | 0.085 | 0.117 | 0.012 | 0.17 | 0.1 | 0.219 | -0.031 | 0.011 | 0.017 |
| NUP205 (UniProt Q92621) | -0.035 | -0.038 | -0.1 | -0.027 | 0.032 | -0.167 | -0.058 | 0 | -0.005 | 0.018 | 0.009 | 0.018 | 0.002 | 0.075 | 0.151 | 0.059 | 0.084 | -0.016 | 0.076 | 0.044 |
| NA, A0A0B4J2A0 | 0.014 | -0.015 | -0.072 | -0.023 | -0.105 | 0.044 | 0.031 | 0.018 | 0.051 | 0.107 | 0.016 | -0.028 | 0.002 | -0.006 | -0.043 | 0.017 | 0.072 | -0.091 | 0.029 | 0.012 |
| NFX1 (UniProt Q12986) | -0.028 | 0.083 | -0.002 | 0.178 | 0.099 | -0.051 | 0.227 | 0.182 | 0.011 | -0.043 | -0.113 | 0.051 | -0.082 | 0.004 | 0.287 | 0.148 | -0.032 | 0.17 | 0 | -0.125 |
| NDUFA12 (UniProt Q9UI09) | 0.05 | -0.078 | -0.04 | -0.043 | -0.128 | -0.31 (active) | 0.021 | -0.06 | -0.012 | 0.122 | 0.022 | -0.1 | 0.014 | -0.028 | -0.027 | 0.039 | 0.03 | -0.044 | 0.114 | 0.056 |
| MYL12B (UniProt O14950) | 0.047 | 0.043 | 0.067 | 0.143 | -0.013 | 0.005 | -0.015 | 0.011 | -0.045 | -0.004 | 0.005 | -0.015 | 0.014 | 0.007 | -0.005 | 0.039 | 0.054 | 0.136 | -0.023 | 0.014 |
